# Results taken from the supplement of paper PMC4022240.
# ± gives the standard deviation.
# T1: HaloTag-ATRX ADD domain (163-292)
# T1 chain: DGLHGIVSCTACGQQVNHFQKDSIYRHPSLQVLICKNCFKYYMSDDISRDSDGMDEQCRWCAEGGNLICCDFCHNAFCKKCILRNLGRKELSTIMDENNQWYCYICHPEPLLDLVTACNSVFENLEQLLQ
# Legend:
# Assay in all cases: peptide microarray binding signal (635 nm), min-max normalized on array (fraction of array maximum); higher = stronger binding
# Conditions in all cases: peptide region: H2A 1-13
# [1] = biological target: T1, HaloTag-ATRX ADD domain (163-292)
# Method: (§1)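 Histone 13-mer peptides were synthesized as cellulose conjugates with a C-terminal 20-atom PEG linker and printed in triplicate on nitrocellulose. The sequence given is the unmodified backbone; PTMs (Kme1/2/3, Kac, Sph/Tph, Rme/Rme2a/Rme2s, Rcit) are listed in the label and the 'peptide modifications' condition. Slides were probed at 4 °C for 1 h with biotin-labelled (HQ)5-HaloTag reader fusions (ATRX-ADD, ING2-PHD) then streptavidin-Alexa647, or with rabbit histone antibodies then anti-rabbit Alexa647. The mean 635 nm signal of the triplicate spots was scaled 0-1 between the lowest and highest values on each array.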
# [2] = biological target: HaloTag-ING2 PHD (mouse Ing2 200-280)
# Method: as §1
# [3] = biological target: anti-H3K4me3 antibody ab8580
# Method: as §1
# [4] = biological target: anti-H3K9me3 antibody ab8898
# Method: as §1
# [5] = peptide modifications: H2AS1ph H2AR3me2a, binder concentration: 1:2,000 dilution
# [6] = peptide modifications: H2AS1ph H2AR3me2a, binder concentration: 1:10,000 dilution
# [7] = peptide modifications: H2AS1ph H2AK5ac H2AK9ac, binder concentration: 1:2,000 dilution
# [8] = peptide modifications: H2AS1ph H2AK5ac H2AK9ac, binder concentration: 1:10,000 dilution
# [9] = peptide modifications: H2AR3me2a, binder concentration: 1:2,000 dilution
# [10] = peptide modifications: H2AR3me2a, binder concentration: 1:10,000 dilution
# [11] = peptide modifications: H2AS1ph H2AR3me2s, binder concentration: 1:2,000 dilution
# [12] = peptide modifications: H2AS1ph H2AR3me2s, binder concentration: 1:10,000 dilution
# [13] = peptide modifications: H2AK9ac, binder concentration: 1:2,000 dilution
# [14] = peptide modifications: H2AK9ac, binder concentration: 1:10,000 dilution
# [15] = peptide modifications: H2AR3me2s, binder concentration: 1:2,000 dilution
# [16] = peptide modifications: H2AR3me2s, binder concentration: 1:10,000 dilution
# [17] = peptide modifications: H2AR3me1, binder concentration: 1:2,000 dilution
# [18] = peptide modifications: H2AR3me1, binder concentration: 1:10,000 dilution
# [19] = peptide modifications: H2AR3me2s H2AK5ac, binder concentration: 1:2,000 dilution
# [20] = peptide modifications: H2AR3me2s H2AK5ac, binder concentration: 1:10,000 dilution
# [21] = peptide modifications: H2AK5ac H2AK9ac, binder concentration: 1:2,000 dilution
# [22] = peptide modifications: H2AK5ac H2AK9ac, binder concentration: 1:10,000 dilution
# [23] = binder concentration: 1:2,000 dilution
# [24] = binder concentration: 1:10,000 dilution
binder,measurement,setting,value
SGRGKQGGKARAK [H2A 1-13 Sph G Rme2a G K Q G G K A R A K],peptide microarray binding signal,"[1]; peptide modifications: H2AS1ph H2AR3me2a, binder concentration: 50 nM",0.00235 ± 9e-05
same,peptide microarray binding signal,"[1]; peptide modifications: H2AS1ph H2AR3me2a, binder concentration: 500 nM",0.00381 ± 0.00015
same,peptide microarray binding signal,"[2]; peptide modifications: H2AS1ph H2AR3me2a, binder concentration: 10 nM",0.003223 ± 1.8e-05
same,peptide microarray binding signal,"[2]; peptide modifications: H2AS1ph H2AR3me2a, binder concentration: 100 nM",0.00206 ± 4.1e-05
same,peptide microarray binding signal,[3]; [5],0.000472 ± 1.2e-05
same,peptide microarray binding signal,[3]; [6],0.000685 ± 7.2e-06
same,peptide microarray binding signal,[4]; [5],0.000332 ± 3.4e-06
same,peptide microarray binding signal,[4]; [6],0.000577 ± 6.2e-06
SGRGKQGGKARAK [H2A 1-13 Sph G R G Kac Q G G Kac A R A K],peptide microarray binding signal,"[1]; peptide modifications: H2AS1ph H2AK5ac H2AK9ac, binder concentration: 50 nM",0.00408 ± 0.00018
same,peptide microarray binding signal,"[1]; peptide modifications: H2AS1ph H2AK5ac H2AK9ac, binder concentration: 500 nM",0.00738 ± 0.00011
same,peptide microarray binding signal,"[2]; peptide modifications: H2AS1ph H2AK5ac H2AK9ac, binder concentration: 10 nM",0.00257 ± 5e-05
same,peptide microarray binding signal,"[2]; peptide modifications: H2AS1ph H2AK5ac H2AK9ac, binder concentration: 100 nM",0.00687 ± 0.00064
same,peptide microarray binding signal,[3]; [7],0.000321 ± 6.7e-06
same,peptide microarray binding signal,[3]; [8],0.000399
same,peptide microarray binding signal,[4]; [7],0.000272 ± 4.9e-06
same,peptide microarray binding signal,[4]; [8],0.000577 ± 6.2e-06
SGRGKQGGKARAK [H2A 1-13 S G Rme2a G K Q G G K A R A K],peptide microarray binding signal,"[1]; peptide modifications: H2AR3me2a, binder concentration: 50 nM",0.005172 ± 5e-05
same,peptide microarray binding signal,"[1]; peptide modifications: H2AR3me2a, binder concentration: 500 nM",0.0126 ± 0.00024
same,peptide microarray binding signal,"[2]; peptide modifications: H2AR3me2a, binder concentration: 10 nM",0.00382 ± 0.0003
same,peptide microarray binding signal,"[2]; peptide modifications: H2AR3me2a, binder concentration: 100 nM",0.0113 ± 0.00033
same,peptide microarray binding signal,[3]; [9],0.00119 ± 9.3e-05
same,peptide microarray binding signal,[3]; [10],0.00143 ± 2.4e-05
same,peptide microarray binding signal,[4]; [9],0.000483 ± 1.2e-05
same,peptide microarray binding signal,[4]; [10],0.00075 ± 7.9e-06
SGRGKQGGKARAK [H2A 1-13 Sph G Rme2s G K Q G G K A R A K],peptide microarray binding signal,"[1]; peptide modifications: H2AS1ph H2AR3me2s, binder concentration: 50 nM",0.00357 ± 5.8e-05
same,peptide microarray binding signal,"[1]; peptide modifications: H2AS1ph H2AR3me2s, binder concentration: 500 nM",0.00752 ± 0.00025
same,peptide microarray binding signal,"[2]; peptide modifications: H2AS1ph H2AR3me2s, binder concentration: 10 nM",0.00257 ± 5e-05
same,peptide microarray binding signal,"[2]; peptide modifications: H2AS1ph H2AR3me2s, binder concentration: 100 nM",0.00482 ± 0.0003
same,peptide microarray binding signal,[3]; [11],0.000378 ± 3.9e-06
same,peptide microarray binding signal,[3]; [12],0.000571
same,peptide microarray binding signal,[4]; [11],0.000317 ± 9.6e-06
same,peptide microarray binding signal,[4]; [12],0.000577 ± 6.2e-06
SGRGKQGGKARAK [H2A 1-13 S G R G K Q G G Kac A R A K],peptide microarray binding signal,"[1]; peptide modifications: H2AK9ac, binder concentration: 50 nM",0.00348 ± 0.0001
same,peptide microarray binding signal,"[1]; peptide modifications: H2AK9ac, binder concentration: 500 nM",0.00619 ± 0.00024
same,peptide microarray binding signal,"[2]; peptide modifications: H2AK9ac, binder concentration: 10 nM",0.00251 ± 0.00014
same,peptide microarray binding signal,"[2]; peptide modifications: H2AK9ac, binder concentration: 100 nM",0.00638 ± 0.00045
same,peptide microarray binding signal,[3]; [13],0.000547 ± 2.3e-05
same,peptide microarray binding signal,[3]; [14],0.000399
same,peptide microarray binding signal,[4]; [13],0.000227
same,peptide microarray binding signal,[4]; [14],0.00075 ± 1.6e-05
SGRGKQGGKARAK [H2A 1-13 S G Rme2s G K Q G G K A R A K],peptide microarray binding signal,"[1]; peptide modifications: H2AR3me2s, binder concentration: 50 nM",0.00696 ± 0.0016
same,peptide microarray binding signal,"[1]; peptide modifications: H2AR3me2s, binder concentration: 500 nM",0.0101 ± 0.00014
same,peptide microarray binding signal,"[2]; peptide modifications: H2AR3me2s, binder concentration: 10 nM",0.00519 ± 0.00018
same,peptide microarray binding signal,"[2]; peptide modifications: H2AR3me2s, binder concentration: 100 nM",0.00893 ± 0.00025
same,peptide microarray binding signal,[3]; [15],0.00108 ± 4.1e-05
same,peptide microarray binding signal,[3]; [16],0.00183 ± 9.6e-05
same,peptide microarray binding signal,[4]; [15],0.000755 ± 7.7e-05
same,peptide microarray binding signal,[4]; [16],0.000923 ± 2.5e-05
SGRGKQGGKARAK [H2A 1-13 S G Rme G K Q G G K A R A K],peptide microarray binding signal,"[1]; peptide modifications: H2AR3me1, binder concentration: 50 nM",0.00254 ± 4.9e-05
same,peptide microarray binding signal,"[1]; peptide modifications: H2AR3me1, binder concentration: 500 nM",0.005096 ± 3.3e-05
same,peptide microarray binding signal,"[2]; peptide modifications: H2AR3me1, binder concentration: 10 nM",0.00286 ± 0.00013
same,peptide microarray binding signal,"[2]; peptide modifications: H2AR3me1, binder concentration: 100 nM",0.004039 ± 3.4e-05
same,peptide microarray binding signal,[3]; [17],0.000491 ± 9.7e-06
same,peptide microarray binding signal,[3]; [18],0.000514 ± 5.5e-06
same,peptide microarray binding signal,[4]; [17],0.000181
same,peptide microarray binding signal,[4]; [18],0.000404 ± 8.8e-06
SGRGKQGGKARAK [H2A 1-13 S G Rme2s G Kac Q G G K A R A K],peptide microarray binding signal,"[1]; peptide modifications: H2AR3me2s H2AK5ac, binder concentration: 50 nM",0.00458 ± 0.00026
same,peptide microarray binding signal,"[1]; peptide modifications: H2AR3me2s H2AK5ac, binder concentration: 500 nM",0.00562 ± 0.00037
same,peptide microarray binding signal,"[2]; peptide modifications: H2AR3me2s H2AK5ac, binder concentration: 10 nM",0.00603 ± 0.00016
same,peptide microarray binding signal,"[2]; peptide modifications: H2AR3me2s H2AK5ac, binder concentration: 100 nM",0.00461 ± 7.6e-05
same,peptide microarray binding signal,[3]; [19],0.000736
same,peptide microarray binding signal,[3]; [20],0.0012 ± 1.2e-05
same,peptide microarray binding signal,[4]; [19],0.000589 ± 9.4e-06
same,peptide microarray binding signal,[4]; [20],0.00179 ± 6.1e-05
SGRGKQGGKARAK [H2A 1-13 S G R G Kac Q G G Kac A R A K],peptide microarray binding signal,"[1]; peptide modifications: H2AK5ac H2AK9ac, binder concentration: 50 nM",0.00382 ± 4.6e-05
same,peptide microarray binding signal,"[1]; peptide modifications: H2AK5ac H2AK9ac, binder concentration: 500 nM",0.00743 ± 0.00068
same,peptide microarray binding signal,"[2]; peptide modifications: H2AK5ac H2AK9ac, binder concentration: 10 nM",0.00281 ± 0.00011
same,peptide microarray binding signal,"[2]; peptide modifications: H2AK5ac H2AK9ac, binder concentration: 100 nM",0.00815 ± 0.00019
same,peptide microarray binding signal,[3]; [21],0.00109 ± 0.00019
same,peptide microarray binding signal,[3]; [22],0.000571
same,peptide microarray binding signal,[4]; [21],0.000227 ± 4.1e-06
same,peptide microarray binding signal,[4]; [22],0.000519 ± 5.6e-06
SGRGKQGGKARAK [H2A 1-13 S G R G K Q G G K A R A K],peptide microarray binding signal,[1]; binder concentration: 50 nM,0.00364 ± 0.00013
same,peptide microarray binding signal,[1]; binder concentration: 500 nM,0.00819 ± 0.00076
same,peptide microarray binding signal,[2]; binder concentration: 10 nM,0.00298 ± 3.3e-05
same,peptide microarray binding signal,[2]; binder concentration: 100 nM,0.00446 ± 7.4e-05
same,peptide microarray binding signal,[3]; [23],0.00034 ± 6.1e-06
same,peptide microarray binding signal,[3]; [24],0.000571 ± 1.1e-05
same,peptide microarray binding signal,[4]; [23],0.000242 ± 6.7e-06
same,peptide microarray binding signal,[4]; [24],0.000404 ± 4.4e-06
